Assay results from PubChem BioAssay (Tox21).
“And” between values parts separate entries of the source, which are not always exact repeats. Identical values can stand only once. Results filed as inconclusive are left out. A call without a number means that no potency is given here. Where a structure was tested more than once in an assay, its records may differ in their call. The source made the active and inactive calls. The call rests on the fitted dose curve; in most records, active means well fitted cell-killing curve with a large enough effect in the repeat runs; inconclusive means weak or mixed curves, or effect the other way; inactive means no such curve, though single readings can be large or run the other way.

Assay: qHTS assay to identify small molecule antagonists of the sonic hedgehog signaling (Shh) pathway - cell viability counter screen (AID 1259367); further: nearly all actives have a fitted effect of over 55% in size
Details: NIH/3T3 Gli1-Luc viability, CellTiter-Fluor, 24 h; series mostly up to 92.4 µM
Text: National Center for Advancing Translational Sciences [NCATS]
NIH Chemical Genomics Center [NCGC]
U.S. Environmental Protection Agency [EPA]
National Institutes of Environmental Health Sciences [NIEHS]
National Toxicology Program [NTP]
U.S. Food and Drug Administration [FDA]
The sonic hedgehog (Shh) pathway is essential for normal embryonic development. Dysregulation of the Shh pathway can cause severe developmental defects in organs. Therefore chemicals that interfere with the pathway are potential developmental toxicants. A cell line designated 3T3Gli1-Luc (DMB/OARSA/CFSAN/FDA, Laurel, MD), a NIH/3T3 derived clone containing stably integrated Gli1-Luc reporter is used to detect chemical interference of the Shh pathway, by changes in the expression of the firefly Luc gene under the control of the Gli1 transcriptional response element. This cell line was used to screen Tox21 libraries for identifying and prioritizing the potential developmental toxicants that interfere Shh pathway. Conditioned medium-stimulated mode was used to screen for chemicals inhibiting Shh signaling. The cytotoxicity of the compounds was tested in parallel by measuring the cell viability using CellTiter-Fluor assay system (Promega, Madison, WI) in the same wells.
Tox21 Assay Protocol Summary:
3T3 Gli1-Luc cells were dispensed at 2,000 per well in 5uL of culture medium into white solid bottom 1536-well plates (Greiner Bio-One, Monroe, NC) using a Multidrop Combi (Thermo Scientific, Waltham, MA) dispenser. The assay plates were incubated at 37 C and 5% CO2 for 4hr, and then 23nL of compounds dissolved in DMSO and positive control were transferred using a Pintool station (Wako, San Diego, CA). The compound transfer was followed by the addition of 1ul conditioned medium or assay buffer using two separate tips of Flying Reagent Dispenser (FRD, Aurora Discovery, San Diego, CA). The assay plates were incubated at 37C and 5% CO2 for 24hr. For viability read, after 23hr of compound treatment, 1uL of CellTiter-Fluor reagent (Promega Corporation, Madison, WI) was added to each well of the assay plates using Flying Reagent Dispenser (FRD, Aurora Discovery, San Diego, CA) and incubated the assay plates at 37C for 1hr. The fluorescence signal was quantified using a ViewLux plate reader (Perkin Elmer, Shelton, CT).
Potency means the concentration at half of the fitted maximal effect.

Row | SMILES | Potency
1 | CC1=NN(c2ccccc2)C(=O)C1 | inactive
2 | NC(=O)OCC(COC(N)=O)c1ccccc1 | inactive
3 | COC(=O)c1ccc(C=O)cc1 | inactive
4 | C[C@]12CC[C@@H]3c4ccc(O)cc4C[C@@H](CCCCCCCCCS(=O)CCCC(F)(F)C(F)(F)F)[C@H]3[C@@H]1CC[C@@H]2O (stereo not given in full) | inactive
5 | Cc1c(N(C)C)c(=O)n(-c2ccccc2)n1C | inactive
6 | NC(=O)N/N=C/c1ccc([N+](=O)[O-])o1 | inactive and 30.6 µM (active)
7 | CC(C)(C)CC(C)(C)c1ccc(O)c(-n2nc3ccccc3n2)c1 | inactive
8 | Cc1cccc(Nc2cc(Cl)nc(SCC(=O)O)n2)c1C | inactive
9 | CC(C)=CCC/C(C)=C/CO | inactive
10 | NC(=O)N1c2ccccc2C=Cc2ccccc21 | inactive
11 | CCCCOCCOCCOC(C)=O | inactive
12 | CCn1cc(C(=O)O)c(=O)c2ccc(C)nc21 | inactive
13 | COC(=O)C1CCC(C(=O)OC)CC1 (stereo not given) | inactive
14 | C=C(C)C(N)=O | inactive
15 | COCC(C)N (stereo not given) | inactive
16 | Nc1cccc(N)c1 | inactive
17 | CN(C)Cc1cc(CN(C)C)c(O)c(CN(C)C)c1 | inactive
18 | CCOC(=O)C(C)(C)Oc1ccc(Cl)cc1 | inactive
19 | Cc1cnc(NC(=O)C2=C(O)c3ccccc3S(=O)(=O)N2C)s1 | inactive
20 | O=[N+]([O-])c1ccc(O)cc1 | 56.6 µM (active)

Row | SMILES | Potency
21 | CC(=O)Oc1ccccc1C(=O)O | inactive
22 | CC(C)CC(C)CC(O)CC(C)C (stereo not given) | inactive
23 | CC(=O)OC/C=C(C)/C=C/C=C(C)/C=C/C1=C(C)CCCC1(C)C | inactive
24 | CCCCOCCOCCSC#N | inactive
25 | COc1ccc(O)cc1 | inactive
26 | C[C@]12C=CC(=O)C=C1CC[C@@H]1[C@@H]2C(=O)C[C@@]2(C)[C@H]1CC[C@]2(O)C(=O)CO | inactive
27 | C=CC(=O)NC(C)(C)CS(=O)(=O)O | inactive
28 | CC(O)COc1ccccc1 (stereo not given) | inactive
29 | CCOCCO | inactive
30 | COC1=CC(=O)C[C@@H](C)[C@]12Oc1c(Cl)c(OC)cc(OC)c1C2=O | inactive
31 | C=C(C)OC(C)=O | inactive
32 | c1ccc2[nH]c(-c3cscn3)nc2c1 | inactive
33 | COc1cc(O)c(C(=O)c2ccccc2)cc1S(=O)(=O)O | inactive
34 | CN(C)C=O | inactive
35 | O=c1c(-c2ccc(O)cc2)coc2cc(O)cc(O)c12 | inactive
36 | CCCCC/C(C=O)=C\c1ccccc1 | inactive
37 | C[C@]12C[C@H](O)[C@H]3[C@@H](CCC4=CC(=O)CC[C@@]43C)[C@@H]1CC[C@@H]2C(=O)CO | inactive
38 | COc1ccccc1O | inactive
39 | CO[C@H]1C=CO[C@@]2(C)Oc3c(C)c(O)c4c(O)c(c(/C=N/N5CCN(C)CC5)c(O)c4c3C2=O)NC(=O)/C(C)=C\C=C[C@H](C)[C@H](O)[C@@H](C)[C@@H](O)[C@@H](C)[C@H](OC(C)=O)[C@@H]1C | 24.5 µM (active) and 17.4 µM (active) and 11.9 µM (active)
40 | Cc1cccc(C)c1O | inactive
